These results are taken from PubChem BioAssay (NCATS).

Where “and” joins values, the source holds several entries; their conditions need not be identical. Equal values may be shown once. Inconclusive results are not listed. Calls of active or inactive are those of the source. The call rests on the fitted dose curve; in most records, active means well fitted cell-killing curve with a large enough effect; inconclusive means small, poorly fitted or top-dose-only effect; inactive means no such curve, though single readings can be large or run the other way.
On the % scale 0 is the no-effect control and ±100 the full control effect; potency means the concentration at half of the fitted maximal effect.

A short description of the test: qHTS of pediatric cancer cell lines to identify multiple opportunities for drug repurposing: Primary screen for SK-N-SH cells (AID 1347098). Further: nearly all actives have a fitted effect of over 65% in size. Conditions: SK-N-SH viability, CellTiter-Glo luminescence, 48 h; series mostly up to 57 µM; activity change, negative = cytotoxic: at the top concentration. From the text: Drug repurposing or repositioning has been offered as a strategy for drug development in oncology programs. This approach has special potential for childhood cancers and other rare or orphan diseases, where the expected return on new drug development has been a disincentive to pharmaceuticals.
In this project we exploit the poly-pharmacology of drugs to discover new indications via phenotypic screening of a panel of 19 well-characterized cell lines derived from solid tumors seen in children and adolescents. The goal is to identify approved drugs with previously unrecognized anticancer properties that has the potential to reveal new mechanisms and biological processes involved in carcinogenesis or drug resistance. We employed a titration-based paradigm (quantitative high-throughput screening or qHTS), where all compounds were tested at multiple concentrations for their effect on cell viability. Concentration-response curves (CRCs) were derived directly from the primary screen, and both potency and efficacy values were used to identify compounds with robust bioactivity profiles. We screened the NIH Chemical Genomics Center (NCGC) Pharmaceutical Collection (NPC) and Mechanism Interrogation Plate (MIPE) small molecule collections of approved and investigational compounds against these cell lines; and measured metabolically active cells after 48 hours of compound treatment as a proxy for cell viability.
Assay Submitter: Nathalia J. Martinez, National Center for Advancing Translational Sciences, National Institutes of Health, Rockville, MD, USA; email: natalia.martinez@nih.gov
[1] Shen, M et al. Quantitative high-throughput phenotypic screening of pediatric cancer cell lines identifies multiple opportunities for drug repurposing. Oncotarget 2017 Dec 19;9(4):4758-4772. PMID 29435139.
The cells were obtained from University of North Carolina (UNC), Pediatric Preclinical Testing Program (PPT), and Coriell Institute (CI).
qHTS cell viability assay:
Cells were assayed in growth media at a density of 500-1,000 cells/well. Five microliters of cells were dispensed into 1,536-well, white, solid-bottom, TC-treated plates (Greiner Bio One) using a multidrop dispenser and incubated at 37 degrees C, 5% CO2, under a humidified atmosphere for 5 hours. Twenty-three nanoliters of compounds and controls (neutral control DMSO or positive control bortezomib at final concentration of 2.3 µM) were subsequently transferred by Kalypsys pintool. For primary screens, the MIPE collection was tested at 11-point dilutions (final concentrations range from 0.78 nM to 46 µM) and the NPC collection at 8-point dilutions (final concentrations range from 0.59 nM to 46 µM). Compounds tested in follow-up screens were assayed at 11-point dilutions. Cells were incubated for 48 hours, followed by addition of 3 µL of CellTiter-Glo (Promega). After a 15 min incubation at room temperature, samples were analyzed for luminescence intensity using a ViewLux High-throughput CCD imager equipped with clear filters.
For `O=c1c(O)c(-c2cc(O)c(O)c(O)c2)oc2cc(O)cc(O)c12`, the “activity change, negative = cytotoxic” value was 9.73% (inactive).

For the compound `CC(C)[N+]1(C)[C@@H]2CC[C@H]1CC(OC(=O)C(CO)c1ccccc1)C2` (stereo not given in full), the “activity change, negative = cytotoxic” value was -7.41% (inactive).

`CN(C)C(=O)COC(=O)Cc1ccc(OC(=O)c2ccc(N=C(N)N)cc2)cc1`: the “activity change, negative = cytotoxic” value is -10.1% (inactive).

Take `CS(=O)(=O)OCCCCOS(C)(=O)=O`: the Potency result is “inactive”.

For `CC(C)C[C@H](NC(=O)[C@H](Cc1ccccc1)NC(=O)c1cnccn1)B(O)O`, the Potency was 0.0429 µM (active).

As to `Cc1cccc(CN2CCN(C(c3ccccc3)c3ccc(Cl)cc3)CC2)c1` (stereo not given), the “activity change, negative = cytotoxic” value was -1.82% (inactive).

Take `CC1=C(C)C(=O)C(C(CCCCCC(=O)O)c2ccccc2)=C(C)C1=O` (stereo not given): the Potency result was “inactive”.

On to `O=C(O)c1cc(=O)c2c(OCC(O)COc3cccc4oc(C(=O)O)cc(=O)c34)cccc2o1`, for which the Potency entry was “inactive”.

As to `C[C@@H](c1ncncc1F)[C@](O)(Cn1cncn1)c1ccc(F)cc1F`, the “activity change, negative = cytotoxic” value is 13.6% (inactive).

Take `COc1cc(Nc2c(C#N)cnc3cc(OCCCN4CCN(C)CC4)c(OC)cc23)c(Cl)cc1Cl`: the Potency is 6.12 µM (active).

`c1ccc2[nH]c(-c3cscn3)nc2c1`: the Potency entry is “inactive”.

For `CC(S)C(=O)NCC(=O)O` (stereo not given), the “activity change, negative = cytotoxic” value is 18.9% (inactive).

Regarding `C[Se]CCC(N)C(=O)O` (stereo not given), the “activity change, negative = cytotoxic” value was 22.5% [at 115 µM] (inactive).

On to `O=C1c2c(O)cc(O)cc2OC(c2ccc(O)c(O)c2)C1O` (stereo not given), for which the Potency was 30.4 µM (active).

On to `CC1(C)NC(=O)N(c2ccc([N+](=O)[O-])c(C(F)(F)F)c2)C1=O`, for which the Potency result was “inactive”.

For the compound `CNC[C@H](O)c1ccc(O)c(O)c1`, the Potency entry is “inactive”.

`CCC[C@@H]1C[C@@H](C(=O)N[C@@H]([C@H]2O[C@H](SC)[C@H](O)[C@@H](O)[C@H]2O)[C@@H](C)O)N(C)C1`: the Potency entry is “inactive”.

As for `Cc1c(OCC(F)(F)F)ccnc1CS(=O)c1nc2ccccc2[nH]1` (stereo not given), the Potency entry was “inactive”.

As to `CC(C)Oc1ccc2c(=O)c(-c3ccccc3)coc2c1`, the Potency result was “inactive”.

With `c1cnc2cc3c(cc2n1)C1CNCC3C1`, the “activity change, negative = cytotoxic” value is -3.74% (inactive).

For the compound `COCCCOc1ccnc(CS(=O)c2nc3ccccc3[nH]2)c1C` (stereo not given), the Potency result was “inactive”.

In the case of `Cc1cc(=O)oc2cc(O)ccc12`, the “activity change, negative = cytotoxic” value was -1.67% (inactive).

For `O=C1CCc2ccc(OCCCCN3CCN(c4cccc(Cl)c4Cl)CC3)cc2N1`, the Potency result was “inactive”.

For the compound `Nc1nc(N)c(N=O)c(OCC2CCCCC2)n1`, the Potency was 24.1 µM (active).

Regarding `Clc1ccc(C(Cn2ccnc2)OCc2ccsc2Cl)c(Cl)c1` (stereo not given), the “activity change, negative = cytotoxic” value was -7.81% (inactive).

On to `COC1=C(OC)C(=O)C(CCCCCCCCCCO)=C(C)C1=O`, for which the “activity change, negative = cytotoxic” value was 7.13% (inactive).

As to `CC1Cc2ccccc2N1NC(=O)c1ccc(Cl)c(S(N)(=O)=O)c1` (stereo not given), the Potency result is “inactive”.

With `Cc1ccc(S(=O)(=O)NC(=O)NN2CC3CCCC3C2)cc1` (stereo not given), the “activity change, negative = cytotoxic” value was 0.489% (inactive).

On to `Cc1cc2c(s1)Nc1ccccc1N=C2N1CCN(C)CC1`, for which the Potency entry is “inactive”.

For the compound `O=C(NCCO[N+](=O)[O-])c1cccnc1`, the “activity change, negative = cytotoxic” value is -4.41% (inactive).

Turning to `NCCCCNCCCN`, the Potency is 7.64 µM (active).

With `CCOC(=O)c1c(C)n(C)c2ccc(O)cc12`, the “activity change, negative = cytotoxic” value is -14.3% (inactive).

In the case of `Cc1ccc(C(=O)c2cc(O)c(O)c([N+](=O)[O-])c2)cc1`, the “activity change, negative = cytotoxic” value is -26.8% (inactive).

As to `COc1cc2c(N3CCN(C(=O)Nc4ccc(OC(C)C)cc4)CC3)ncnc2cc1OCCCN1CCCCC1`, the Potency is 27.1 µM (active) and 17.2 µM (active).

Consider `CCCCN(CCCC)CCC(O)c1cc2c(Cl)cc(Cl)cc2c2cc(C(F)(F)F)ccc12` (stereo not given), for which the Potency result was “inactive”.

On to `CC1(C)CCC(C)(C)c2cc(NC(=O)c3ccc(C(=O)O)cc3)ccc21`, for which the Potency entry is “inactive”.

With `Clc1ccc(C(Cn2ccnc2)OCc2ccc(Sc3ccccc3)cc2)c(Cl)c1` (stereo not given), the Potency entry was “inactive”.

With `N=C(N)c1ccc2cc(OC(=O)c3ccc(N=C(N)N)cc3)ccc2c1`, the Potency entry was “inactive”.

For `CC(C)c1ccc2oc3nc(N)c(C(=O)O)cc3c(=O)c2c1`, the Potency entry was “inactive”.

`O=C(NC(Cc1cc(=O)[nH]c2ccccc12)C(=O)O)c1ccc(Cl)cc1` (stereo not given): the Potency entry is “inactive”.
